A selection: hits, their analogues and other compounds. The true share with any hit is near 4.2%.
tim10-1 inh – inhibits growth of tim10-1 mutant yeast. inhibition, % at 20 µM. S. cerevisiae tim10-1 ts strain growth, BacTiter-Glo, 24 h. hit rate 2.2% among 330,000;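 active = inhibition of at least 40%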;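 note: mutant grown at 25 °C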
tim23-1 inh – inhibits growth of tim23-1 mutant yeast | inhibition, % at 20 µM | AID 463212 | S. cerevisiae tim23-1 growth, BacTiter-Glo luminescence, 24 h | hit rate 1.3% among 330,000;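 active = growth inhibition of the mutant yeast at or above 50%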;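 note: temperature-sensitive mutant grown at 25 °C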
NALP1 inh – NALP1 inhibition; hit rate 0.61% among 280,000; inhibition, % at 10 µM; S. cerevisiae NALP1/ASC/caspase-1 growth, X-gal OD620, 72 h; in the data active = inhibition mostly above about 24%, no sharp cut-off; inactive = mostly below about 32%
V-ATPase pH – alters yeast V-ATPase proton transport; S. cerevisiae, pHLuorin cytosolic pH fluorescence; hit rate 0.37% among 350,000; AID 504577; response, % at 10 µM; in the data active = response mostly above about 7.3%, no sharp cut-off; inactive = mostly below about 5.4%; note: actives read high
TIM10 inh – inhibits growth of TIM10 yeast strain; inhibition, % at 10 µM; S. cerevisiae TIM10 strain growth, BacTiter-Glo luminescence, 24 h; hit rate 1.4% among 330,000;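 active = inhibition of 40% or more at the single tested concentration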;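 note: wild-type TIM10 isogenic control strain grown at permissive 25 °C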
NALP3 yeast inh – blocks the NALP3 inflammasome reconstituted in yeast | Yeast reconstituted NLRP3/ASC/caspase-1, beta-gal luminescence, 24 h | inhibition, % at 10 µM | hit rate 0.39% among 330,000 | AID 2825;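 active = inhibition of 50% or more; inactive = inhibition below 50%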
tim10-1 conf – tim10-1 yeast growth inhibition, confirmed | hit rate 56% among 7,400 | inhibition, % at 20 µM | AID 463213 | S. cerevisiae tim10-1 ts strain growth, BacTiter-Glo, 24 h | shares compounds with tim10-1 inh;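 active = inhibition of yeast growth at or above a set limit in either of two repeat tests at 20 µM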;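 note: tim10-1 mutant grown at permissive 25 °C to find synthetic lethal compounds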
A number is an active result.

For Cc1cc(C(=O)NC2CCCC2)c2ccccc2n1 the results were tim10-1 inh inactive, tim23-1 inh inactive, NALP1 inh inactive, V-ATPase pH inactive, TIM10 inh inactive and NALP3 yeast inh inactive.
Screening Cc1ccc(CSc2nnc(-c3cccc(S(=O)(=O)N4CCOCC4)c3)n2CC(C)C)cc1 returned tim10-1 inh inactive, tim23-1 inh inactive, NALP1 inh inactive, V-ATPase pH inactive, TIM10 inh inactive and NALP3 yeast inh inactive.
O=C(CCN1C(=O)/C(=C/c2cccs2)SC1=S)N1CCCCC1 was read as tim10-1 inh 42, tim23-1 inh inactive, NALP1 inh inactive, V-ATPase pH inactive, TIM10 inh inactive, NALP3 yeast inh inactive and tim10-1 conf inactive.
Screening CCOC(=O)N1CCN(C(=O)c2cc(OC)c(OC)c(OC)c2)CC1 returned tim10-1 inh inactive, tim23-1 inh inactive, NALP1 inh inactive, V-ATPase pH inactive, TIM10 inh inactive and NALP3 yeast inh inactive.
For OCC1(Cc2cccc(Cl)c2)CCCN(Cc2ccc3cc(F)ccc3n2)C1 (stereo unspecified) the results were tim10-1 inh 47.9, tim23-1 inh inactive, NALP1 inh inactive, V-ATPase pH inactive, TIM10 inh inactive, NALP3 yeast inh inactive and tim10-1 conf inactive.
Screening CN1CCN(c2ccc(NC(=O)c3ccc(Br)o3)cc2)CC1 returned tim10-1 inh inactive, tim23-1 inh inactive, NALP1 inh inactive, V-ATPase pH inactive, TIM10 inh inactive and NALP3 yeast inh inactive.
For O=C(Nc1cccc(C(F)(F)F)c1)N1CCN(C(=O)Nc2cccc(C(F)(F)F)c2)CC1 the results were tim10-1 inh inactive, tim23-1 inh inactive, NALP1 inh inactive, V-ATPase pH inactive, TIM10 inh inactive and NALP3 yeast inh inactive.
Screening O=C(N/C(=C/c1ccco1)C(=O)N1CCCC1)c1cccs1 returned tim10-1 inh inactive, tim23-1 inh inactive, NALP1 inh inactive, V-ATPase pH inactive, TIM10 inh inactive and NALP3 yeast inh inactive.
Screening C=CCn1cnc2sc(C(=O)Nc3ccccc3OC)c(C)c2c1=O returned tim10-1 inh inactive, tim23-1 inh inactive, NALP1 inh inactive, V-ATPase pH inactive, TIM10 inh inactive and NALP3 yeast inh inactive.
CC1CCCC(NC(=O)COC(=O)c2cccc(NS(=O)(=O)/C=C/c3ccccc3)c2)C1C (stereo unspecified) was read as tim10-1 inh inactive, tim23-1 inh inactive, V-ATPase pH inactive, TIM10 inh inactive and NALP3 yeast inh inactive.
Screening CCOc1ccccc1NC(=O)C(NC(=O)C1CCC(C)CC1)C(C)C (stereo unspecified) returned tim10-1 inh inactive, tim23-1 inh inactive, NALP1 inh inactive, V-ATPase pH inactive, TIM10 inh inactive and NALP3 yeast inh inactive.
`Fc1ccccc1NC(=S)Nn1cnnc1` gave tim10-1 inh inactive, tim23-1 inh inactive, NALP1 inh inactive, V-ATPase pH inactive, TIM10 inh inactive and NALP3 yeast inh inactive.
Screening CC1(c2nnc(-c3ccncc3)o2)CC(c2c(Cl)cccc2Cl)=NO1 (stereo unspecified) returned tim10-1 inh inactive, tim23-1 inh inactive, NALP1 inh inactive, V-ATPase pH inactive, TIM10 inh inactive and NALP3 yeast inh inactive.
COc1ccc(OC)c2nc(-c3ccc4c(c3)OCO4)ccc12 was read as tim10-1 inh 41.2, tim23-1 inh inactive, NALP1 inh inactive, V-ATPase pH inactive, TIM10 inh inactive, NALP3 yeast inh inactive and tim10-1 conf 34.5.
`O=c1c2cc(Cl)ccc2nc(-c2ccc(Cl)c(Cl)c2)n1O` gave tim10-1 inh inactive, tim23-1 inh inactive, V-ATPase pH inactive, TIM10 inh inactive and NALP3 yeast inh inactive.
COc1ccc(-c2cc(C(F)(F)F)nc(S(=O)(=O)CCC(=O)N3CCOCC3)n2)cc1 was read as tim10-1 inh 48, tim23-1 inh inactive, NALP1 inh inactive, V-ATPase pH inactive, TIM10 inh inactive, NALP3 yeast inh inactive and tim10-1 conf inactive.
For COc1ccc(C2=NS(=O)(=O)N(C)C(C(=O)N3CCC(C(N)=O)CC3)=C2)cc1 the results were tim10-1 inh inactive, tim23-1 inh inactive, NALP1 inh inactive, V-ATPase pH inactive, TIM10 inh inactive and NALP3 yeast inh inactive.
Screening O=C(/C=C/c1ccco1)Nc1ccccc1N1CCCC1 returned tim10-1 inh 53, tim23-1 inh inactive, NALP1 inh inactive, V-ATPase pH inactive, TIM10 inh inactive, NALP3 yeast inh inactive and tim10-1 conf 46.
COc1cc(-c2nnc(COC(=O)CSc3cc(C)c4ccccc4n3)o2)cc(OC)c1OC was read as tim10-1 inh 40.2, tim23-1 inh inactive, NALP1 inh inactive, V-ATPase pH inactive, TIM10 inh inactive, NALP3 yeast inh inactive and tim10-1 conf inactive.
Brc1ccc(-c2nnc(-c3cccnc3)c3conc23)cc1 was read as tim10-1 inh 51, tim23-1 inh inactive, TIM10 inh inactive, NALP3 yeast inh inactive and tim10-1 conf inactive.
`CCS(=O)(=O)c1ncc(Cl)c(C(=O)Nc2ccc(S(=O)(=O)N3CCCC(C)C3)cc2)n1` (stereo unspecified) gave tim10-1 inh 43, tim23-1 inh inactive, NALP1 inh inactive, V-ATPase pH inactive, TIM10 inh inactive, NALP3 yeast inh inactive and tim10-1 conf inactive.
`Nc1cccnc1Sc1cccc(Cl)c1` gave tim10-1 inh 41, tim23-1 inh inactive, NALP1 inh inactive, V-ATPase pH inactive, TIM10 inh inactive, NALP3 yeast inh inactive and tim10-1 conf inactive.
CC1CCCN(C(=O)c2ccc(OC3CCN(CCc4ccccc4)CC3)cc2)C1 (stereo unspecified) was read as tim10-1 inh inactive, tim23-1 inh inactive, NALP1 inh inactive, V-ATPase pH inactive, TIM10 inh inactive and NALP3 yeast inh inactive.
For CCc1c(C)nc(SCC(=O)CC(=O)OC(C)C)c(C#N)c1C the results were tim10-1 inh 44, tim23-1 inh inactive, NALP1 inh inactive, V-ATPase pH inactive, TIM10 inh inactive, NALP3 yeast inh inactive and tim10-1 conf inactive.
For O=C(Oc1c(-c2ccccc2)c(=O)n2c3c(cccc13)CC2)c1ccco1 the results were tim10-1 inh 46, tim23-1 inh inactive, NALP1 inh inactive, V-ATPase pH inactive, TIM10 inh inactive, NALP3 yeast inh inactive and tim10-1 conf inactive.
Screening CCc1ccc(N2C(=O)CC(N3CCC(C(=O)OC)CC3)C2=O)cc1 (stereo unspecified) returned tim10-1 inh 42.5, tim23-1 inh inactive, NALP1 inh inactive, V-ATPase pH inactive, TIM10 inh inactive, NALP3 yeast inh inactive and tim10-1 conf 42.4.
COc1cc(NC(=O)C2=C(N3CCOCC3)/C(=C/c3ccc(Cl)cc3)CC2)cc(OC)c1OC was read as tim10-1 inh 44.0, tim23-1 inh inactive, NALP1 inh inactive, V-ATPase pH inactive, TIM10 inh inactive, NALP3 yeast inh inactive and tim10-1 conf 44.3.
